“And” between values parts separate entries of the source, which are not always exact repeats. Equal entries are not always repeated. About 5,100 (32%) of roughly 16,000 compounds were called active. Not shown: some 25% with an inconclusive outcome. This is one part of the list. A number with no mark means an inactive call. The call rests on the fitted dose curve; in most records, active means well fitted curve in the direction sought with a large enough effect; inconclusive means small, poorly fitted or top-dose-only effect, or effect the other way; inactive means no such curve, though single readings can be large or run the other way. Square brackets hold non-standard residues; d marks the D form. Peptide text beside a SMILES is read from it. * marks the point of attachment. ξ: configuration not given here. Cbz = O=C(OCc1ccccc1)*; PhAc = O=C(Cc1ccccc1)*; OBn = c1ccc(CO*)cc1; ξA = CC(N)C(=O)O
biological target: Cytochrome P450 3A4 (Homo sapiens) (UniProt P08684); experiment: Cytochrome panel assay with activity outcomes; conditions: recombinant CYP, pro-luciferin dealkylation, luminescence, p450-cyp3a4; series mostly up to 57.1 µM
Sequence (P08684 whole entry, looked up): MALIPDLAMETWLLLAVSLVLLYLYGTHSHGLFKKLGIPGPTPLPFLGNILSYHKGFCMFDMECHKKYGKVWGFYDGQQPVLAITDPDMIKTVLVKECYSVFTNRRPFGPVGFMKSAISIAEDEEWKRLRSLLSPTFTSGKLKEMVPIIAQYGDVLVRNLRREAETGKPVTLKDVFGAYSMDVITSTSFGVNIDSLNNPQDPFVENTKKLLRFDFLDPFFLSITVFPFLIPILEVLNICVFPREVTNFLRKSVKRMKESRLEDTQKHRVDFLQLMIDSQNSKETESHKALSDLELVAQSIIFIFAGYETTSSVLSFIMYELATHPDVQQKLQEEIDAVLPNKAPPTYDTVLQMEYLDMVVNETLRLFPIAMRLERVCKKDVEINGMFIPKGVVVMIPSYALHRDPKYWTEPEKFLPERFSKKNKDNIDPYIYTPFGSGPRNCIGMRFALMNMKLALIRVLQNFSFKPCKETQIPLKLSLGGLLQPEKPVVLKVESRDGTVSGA
On the % scale 0 is the no-effect control and ±100 the full control effect.

Structure (SMILES) | AC50 | activity, negative = inhibition
CCOc1ccccc1/C=C(\C#N)C(N)=O | – | -4.52% [at 11.4 µM]
C[C@H](N)CCCC(C)(C)O | inactive | –
CCN(CC)C(=O)CSc1nnc(-c2ccncc2)n1N | inactive | –
COCC(=O)N1CCC2(CC1)CCN(C(=O)Nc1cccc(F)c1)CC2 | inactive | –
CCCCOc1ccc(CC(=O)NO)cc1 | – | -17.9% [at 25.6 µM]
Cc1cc(NC(=O)c2cccc(F)c2)no1 | inactive | –
NCCCCCC(=O)O | inactive | –
COc1ccc([C@@H](Nc2ncccn2)c2cc3c(cc2O)OCO3)cc1 | 2.51 µM (active) | –
FC(F)(F)c1ccccc1-c1ccc2ncnc(NCc3cccnc3)c2c1 | 1.58 µM (active) | –
O=C(CNC(=O)Cc1ccccc1)NCC(=O)OCc1ccccc1 (PhAc-Gly-Gly-OBn) | inactive | –
N#Cc1ccc(CN2CCCC3(CCN(S(=O)(=O)c4ccccc4)CC3)C2)cc1 | 3.16 µM (active) | –
CC(C)(C)NC[C@H](O)COc1cccc2[nH]c(=O)[nH]c12 | inactive | –
Cn1c(=O)c2[nH]c(-c3ccc(S(=O)(=O)O)cc3)nc2n(C)c1=O | inactive | –
N/C(CC/C(N)=N/O)=N\O | – | -5.56% [at 11.4 µM]
COc1cccc(OC)c1OCCCCN1CCCC1 | inactive | –
COc1cccc(N=c2oc3c(C)ncc(CO)c3cc2C(N)=O)c1 | 17.8 µM (active) | –
O=C(CSc1n[nH]c(-c2ccccc2O)n1)N1CCCc2ccccc21 | 3.16 µM (active) | –
CC(=O)OC[C@@H]1O[C@@H](O/N=C2/C[C@@H](O)[C@@H](O)[C@@H]3[C@@H]4C(=O)N(C(C)(C)C)C(=O)[C@H]4CC[C@H]23)[C@H](OC(C)=O)[C@H](OC(C)=O)[C@@H]1OC(C)=O | – | -17.4% [at 11.4 µM]
Cc1c(C=NCCOCc2ccccc2)cnn1C | inactive | –
NS(=O)(=O)c1ccc(N=Nc2nc3[nH]cnc(=S)c3[nH]2)cc1 | – | -11.9% [at 11.4 µM]
O=C(NN1C(=O)c2ccccc2C1=O)C1CCCCC1 | inactive | –
Brc1ccc(/C=C/C=N/Nc2nc3ccccc3s2)cc1 | inactive | –
CCn1c(C)nc2cc(C(=O)NNS(=O)(=O)c3ccccc3F)ccc21 | inactive | –
COc1ccccc1-c1nc(N(C)Cc2ccco2)c2ccccc2n1 | 7.94 µM (active) | –

Structure (SMILES) | AC50 | activity, negative = inhibition
COc1ccc([C@@H](C)c2cc3c(cc2O)OCO3)cc1 | 2.51 µM (active) | –
Cc1ccc(OCC(=O)NC2=NCCS2)cc1 | – | -22.5% [at 11.4 µM]
O=C(CN1C(=O)c2cccc3cccc(c23)C1=O)N1CCCCCC1 | 10 µM (active) | –
CCCCC(=O)NC(Nc1cc(C)ccn1)(C(=O)OCC)C(F)(F)F (centres undefined) | 7.08 µM (active) | –
COc1ccc(C(N)=O)cc1NC(=O)c1cccc(F)c1 | inactive | –
CCC1=C(C)CN(C(=O)NCCc2ccc(S(=O)(=O)NC(=O)NC3CCC(C)CC3)cc2)C1=O (centres undefined) | – | -25.9% [at 25.6 µM]
CCn1c(-c2nonc2NC(=O)c2ccccc2)nc2ccccc21 | 3.16 µM (active) | –
CN1CCc2cc(Cl)c(O)cc2[C@@H](c2ccccc2)C1 | inactive | –
C#CCSc1n[nH]c(-c2ccco2)n1 | – | -10.2% [at 11.4 µM]
CCCCn1nnnc1SCC(=O)N1CCCC1 | inactive | –
Cc1ccc(C(=O)COC(=O)CNC(=O)Cc2ccccc2)cc1[N+](=O)[O-] | inactive | –
CC(C)[C@@H](OCc1ccccc1)[C@H](C)/C=N\OC[C@@H](O)[C@@H]1O[C@@H]2OC(C)(C)O[C@@H]2[C@H]1O | – | -28.7% [at 11.4 µM]
COc1cccc(Cn2c(=O)c(-c3cccs3)nc3cnc(N4CCNCC4)nc32)c1 | 15.8 µM (active) | –
CNCCCCCCCCSc1nc(C(C)C)ccc1C(=O)c1cccs1 | 2.51 µM (active) | –
CCN(CC)c1ccc2c(Cl)cc(=O)oc2c1 | 25.1 µM (active) | –
CCCCCOc1ccc(NC(=O)C(=O)NCCC2=CCCCC2)cc1 | inactive | –
COc1ccc(CNc2ncncc2-c2ccc(N(C)C)cc2)c(OC)c1 | 0.2 µM (active) | –
COc1ccc(C2CC(C(F)(F)F)n3nc(C(=O)N(C)Cc4cn(C)nc4C)c(Cl)c3N2)cc1 (centres undefined) | 2.51 µM (active) | –
Cc1ccc(CN2CC34C=CC(O3)C(C(=O)NCc3ccco3)C4C2=O)cc1 (centres undefined) | 8.91 µM (active) | –
O=C(CSCc1ccccc1)Nc1ccc(S(=O)(=O)N2CCOCC2)cc1 | – | -15.3% [at 11.4 µM]
COc1cccc(-c2ccc3ncnc(N4CCN(C)CC4)c3c2)c1 | 15.8 µM (active) | –
CCOC(=O)c1cnn(-c2cc(Oc3ccccc3)ncn2)c1N | inactive | –
Cc1cccc(C)c1OCC(O)CNC(C)(C)C (centres undefined) | inactive | –
C/C(=N\OC(=O)c1ccccc1F)c1nccs1 | inactive | –

Structure (SMILES) | AC50 | activity, negative = inhibition
COc1ccc(C(=O)N2CCC[C@@]3(CCN(CC(C)C)C3)C2)cc1 | 7.94 µM (active) | –
Cc1ccc(S(=O)(=O)N[C@H](C(=O)N2CCC(C(=O)NCC(=O)O)CC2)C(C)C)cc1 | inactive | –
CCCC/C=C/C(NC(=O)C(C)(C)C)c1ccccc1 (centres undefined) | 25.1 µM (active) | –
O=c1c(-c2ccccc2)nc2cnc(N3CCOCC3)nc2n1Cc1cccs1 | inactive | –
COc1ccccc1CC(=O)O/N=C(\N)Cc1cccc2ccccc12 | 15.8 µM (active) | –
COc1ccccc1CCn1c(=O)c(-c2cccs2)nc2cncnc21 | 3.16 µM (active) | –
Cc1ccc(CONC(=O)/N=C/N(C)C)cc1 | inactive | –
N#CCCn1nnc2ccccc21 | inactive | –
CCNCc1cc(OCC)c(OCC(=O)NCCc2ccccc2)cc1Cl | 0.447 µM (active) | –
COc1ccc(C(=O)N2CCC3(CCCN(C(=O)Nc4cccc(F)c4)C3)CC2)cc1 | 12.6 µM (active) | –
O=C(Nc1ccccc1)c1cc(-c2ccccc2Cl)no1 | inactive | –
COC(=O)[C@@]1(Cc2ccc(F)cc2)[C@H]2c3cc(C(=O)N(C)C)n(Cc4c(CO)[nH]cc(C)c4=O)c3C[C@H]2CN1C(=O)c1ccccc1 | 1.58 µM (active) | –
Clc1ccc2c(c1)C(c1cccs1)=NNC(c1cccnc1)=N2 | 10 µM (active) | –
O=C(O)c1cc(=O)c2c(OCC(O)COc3cccc4oc(C(=O)O)cc(=O)c34)cccc2o1 | inactive | –
CCOC(=O)N1CCC(NC(=O)C2CCN(S(=O)(=O)N3CCCC3)CC2)CC1 | inactive | –
CC(C)(C)NC[C@H](O)COc1cccc2c1CCC(=O)N2 | inactive | –
COc1cc2c3cc1Oc1cc(ccc1O)C[C@@H]1c4c(cc(OC)c(O)c4Oc4ccc(cc4)C[C@H]3[N+](C)(C)CC2)CC[N+]1(C)C | – | 0.655% [at 11.4 µM]
CCN=C1NN=C(c2ccc(C)cc2)CS1 | 15.8 µM (active) | –
Cc1ccc(C2C(C(=O)c3ccco3)=C(O)C(=O)N2c2nnc(C)s2)cc1 (centres undefined) | inactive | –
Cc1ccc(C(=O)C(OC(=O)COc2ccccc2C)c2ccccc2)cc1 (centres undefined) | 10 µM (active) | –
O=c1[nH]c(=O)n([C@@H]2C[C@H](O)[C@H](CO)O2)cc1I | inactive | –
COc1ccc2[nH]cc(C=O)c2c1 | inactive | –
N#C/C(=C\c1cn[nH]c1-c1ccccc1)C(=O)NC1CCCCCC1 | 7.08 µM (active) | –
c1ccc2c(Nc3ccncc3)nc(-c3ccc4c(c3)OCO4)nc2c1 | 0.501 µM (active) | –

Structure (SMILES) | AC50 | activity, negative = inhibition
COc1ccc(C(=O)N/N=C2/C(=O)c3c(C)cc(C)cc3CC2(C)C)cc1 | 3.16 µM (active) | –
C=CCn1c(SCc2ccccc2)nc2scc(-c3ccc(C)o3)c2c1=O | inactive | –
COc1cccc(CN2CCN(Cc3cc(OC)c(OC)cc3[N+](=O)[O-])CC2)c1 | – | -15.7% [at 2.29 µM]
COc1ccc(C(=O)NCc2ccc(-c3nc4ccccc4s3)cc2)cc1 | 2.51 µM (active) | –
CC(C)C(NS(=O)(=O)c1cccc2nsnc12)C(=O)N1CCc2ccccc2C1 (centres undefined) | 7.08 µM (active) | –
COc1ccc(Oc2ncc3nc(CCc4ccccc4)c(=O)n(CCC#N)c3n2)cc1 | 1.58 µM (active) | –
COc1cccc(C(=O)Nc2nc3c(s2)CN(C)CC3)c1 | inactive | –
CN(C)Cc1ccccc1-c1ccc2ncnc(NCc3ccccc3)c2c1 | 15.8 µM (active) | –
CC(C)c1cccc2nc3c(c([Si](C)(C)C(C)(C)C)c12)Cn1c-3cccc1=O | 12.6 µM (active) | –
CCOC(=O)c1c(C)c(C(=O)N2CCCCCC2)c(C)n1C | 7.94 µM (active) | –
COCCCn1nnnc1SCC(=O)N1CCCC1 | inactive | –
Cc1nc(NC(=O)c2ccccc2)sc1-c1csc(Nc2ccc(Cl)cc2Cl)n1 | 11.2 µM (active) | –
COCCCNCCCCOc1c(Cl)cc(C)cc1Br | – | -14.4% [at 2.29 µM]
COC(=O)CNC(=O)CN1C(=O)N(c2ccc(Cl)cc2)C(N(O)C(=O)Nc2ccc(Cl)cc2)C1(C)C (centres undefined) | 4.47 µM (active) | –
COCCn1c(=O)c(-c2cc(F)cc(F)c2)nc2cnc(N3CCN(C)CC3)nc21 | inactive | –
O=[N+]([O-])c1cc(Cc2cc([N+](=O)[O-])c3cccnc3c2O)c(O)c2ncccc12 | – | -19.6% [at 11.4 µM]
N#CC(=C(/N)Sc1ccccc1N)/C(C#N)=C(/N)Sc1ccccc1N | 316 nM (active) and 3.16 µM (active) | –
Cc1cc2cc3c(C)cc(=O)oc3c(C)c2o1 | 3.98 µM (active) | –
COC(=O)CNC(=O)C(C)NC(=O)CNC(=O)OCc1ccccc1 (stereo not drawn) (Cbz-Gly-[ξA]-Gly-OMe) | – | -0.615% [at 2.29 µM]
CN(C)c1ccc(-c2cncnc2Nc2ccccc2)cc1 | 0.631 µM (active) | –
CCOC(=O)C1=C(c2ccccc2)N=c2s/c(=C\c3cccc(O)c3)c(=O)n2C1c1cccs1 (centres undefined) | 15.8 µM (active) | –
CCC(Sc1nc2cc3c(cc2c(=O)n1Cc1ccco1)OCO3)C(=O)Nc1ccccc1OC (centres undefined) | 1.58 µM (active) | –

From PubChem BioAssay AID1851 (National Center for Advancing Translational Sciences (NCATS), 2009)
